# PubChem BioAssay (Tox21)
# The source made the active and inactive calls. The call rests on the fitted dose curve; in most records, active means well fitted curve in the direction sought with a large enough effect in the repeat runs; inconclusive means weak or mixed curves; inactive means flat fitted curve, though single readings scatter.
# Assay: qHTS assay to test for compound auto fluorescence at 460 nm (blue) in HepG2 cells (AID 720687)
# Settings: autofluorescence 405/460 nm, 1 h; series mostly up to 91.3 µM; fluorescence, % of fluorescent control: at the top concentration
# How it was run: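 Cells (2,000/well in MEM with 10% FBS) attached overnight at 37 C, then were exposed to compound or DMSO for 1 hr at 37 C, 5% CO2. Fluorescence read at Ex/Em 405/460 nm, expressed as triamterene-equivalent signal.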
# On the % scale 0 is the no-effect control and ±100 the full control effect.
Compound,"fluorescence, % of fluorescent control",Potency
OCCC1CCCCN1 (stereo not drawn),0.0312% (inactive),–
CCCC[C@H]1CN(CC2CCOCC2)C(=O)OC12CCN(C1(C)CCN(C(=O)c3c(C)ncnc3C)CC1)CC2,0.492% (inactive),–
O=C(O)COC(=O)Cc1ccccc1Nc1c(Cl)cccc1Cl,0.0219% [at 18.6 µM] (inactive),–
Cc1cc(C)c(S(=O)(=O)O)cc1N=Nc1cc(S(=O)(=O)O)c2ccccc2c1O,-0.721% (inactive),–
N#Cc1c(F)cccc1F,-0.0686% (inactive),–
CCOc1nc2cccc(C(=O)O)c2n1Cc1ccc(-c2ccccc2-c2nn[nH]n2)cc1,-0.0269% [at 46 µM] (inactive),–
NC(N)=NN=C(/C=C/c1ccc([N+](=O)[O-])o1)/C=C/c1ccc([N+](=O)[O-])o1,0.882% [at 46 µM] (inactive),–
Cc1ccccn1,–,inactive
NC1CCN(c2nc3c(cc2F)c(=O)c(C(=O)O)cn3-c2ccc(F)cc2F)C1 (stereo not drawn),-0.198% [at 46 µM] (inactive),–
COc1cc(C(C)(C)C)c(O)c(C(C)(C)C)c1,0.0521% (inactive),–
CC(C)c1cccc(C(C)C)c1NC(=O)NS(=O)(=O)c1cc(C(C)(C)O)co1,-0.323% (inactive),–
O=C(O)C(c1ccc(Cl)cc1)c1ccc(Cl)cc1,-0.119% (inactive),–
COCCCCCCCCOCCC[Si](C)(O[Si](C)(C)C)O[Si](C)(C)C,0.018% (inactive),–
CC(Cc1cccc(C(F)(F)F)c1)NCCOC(=O)c1ccccc1 (stereo not drawn),-0.0937% [at 46 µM] (inactive),–
O=C(/C=C/c1ccc(O)c(O)c1)O[C@@H]1C[C@](O)(C(=O)O)C[C@@H](O)[C@H]1O,3.18% [at 95.7 µM] (inactive),–
O=C1[C@H](CC[C@H](O)c2ccc(F)cc2)[C@@H](c2ccc(O)cc2)N1c1ccc(F)cc1,-0.0467% [at 46 µM] (inactive),–
CC(C)(C)c1cc(O)c(C(C)(C)C)cc1O,-0.0001% (inactive),–
C=C(C)C(=O)OCCN(C)C,-0.0021% (inactive),–
